SW480 rereplic: A quantitative high throughput screen for small molecules that induce DNA re-replication in SW480 colon adenocarcinoma cells; SW480 DNA re-replication, Hoechst DNA content imaging, 48 h; Potency, µM (titrated, usually from 46.1 µM), inactives show at the top dose re-replication activation, hits mostly activators; 340,000 compounds, 1.8% hits; AID 624297, 2012; also: potency is read from the fitted curve at half-maximal effect; % of control where 0% means no effect; nearly all actives have a fitted effect of over 55% in size
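Cells (250 per well) received 23 nL compound or DMSO by pin tool and were kept 48 hr at 37 C, 5% CO2. Nuclei were then stained with Hoechst for 40 min and scanned for DNA content.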
MCF10A rereplic: A quantitative high throughput screen for small molecules that induce DNA re-replication in MCF 10a normal breast cells; Potency, µM (doses to about 46.1 µM), for the others: at the top dose activity, positive = re-replication, most hits filed as activators; 350,000 compounds, 2.9% hits; MCF 10A DNA re-replication, Hoechst nuclear intensity, 48 h; AID 624296, 2012; also: potency is read from the fitted curve at half-maximal effect; % of control where 0% means no effect; nearly all actives have a fitted effect of over 50% in size
uPA generation: qHTS for Inhibitors of Cell Surface uPA Generation; cell surface uPA generation assay, qHTS; Potency, µM (doses to about 38.3 µM), without a hit: at the highest dose activity change, negative = inhibition, most hits filed as inhibitors; 330,000 compounds, 0.31% hits; active = well fitted inhibition curve with a large enough effect; inconclusive = small, poorly fitted or top-dose-only effect; inactive = no such curve, though single readings can be large or run the other way; tested in mouse RAW 264.7 cells; also: potency is read from the fitted curve at half-maximal effect; % is scaled to controls: 0 for no effect and ±100 for the full control effect; nearly all actives have a fitted effect of over 55% in size
Giardia kill: Small Molecules that selectively kill Giardia lamblia: qHTS; Giardia lamblia trophozoite viability; activity change, % at 7.66 µM, hits read low; 340,000 compounds, 0.15% hits; in the data active = activity change below about -80%; inconclusive = between about -30% and that limit;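 also: parasites exposed to compound for two days anaerobically before the ATP read; % is scaled to controls: 0 for no effect and ±100 for the full control effect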
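Media and compound were dispensed first, then trophozoites at 100 cells/well; plates sat 48 hrs at 37 deg C without oxygen before ATP luminescence reagent was added and read after 15-30 min at room temperature.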
Starred values were filed as active, the others as inactive; u = inconclusive; x = no result shown; [ ] = another dose, or the depositor's remark. Only some compounds are listed: those with a hit (about 4.3% of all), similar ones and a draw of the others. Unless noted, calls follow the shape of the dose curve; as a rule, active = well fitted activation curve with a large enough effect; inconclusive = small, poorly fitted or top-dose-only effect; inactive = no such curve, though single readings can be large or run the other way.

SMILES	SW480 rereplic	MCF10A rereplic	uPA generation	Giardia kill
COc1ccc2c(c1)c(=O)oc1cc(OCC(=O)NC3CCCCC3)ccc12	-1%	10µM*	5%	-5
COc1ccc(C(C)(C)C)cc1NC(=O)CSc1ncn[nH]1	-538%	5%	1%	13
CC(C)CN(C(=O)COc1ccc(C(C)(C)C)cc1)C1CCS(=O)(=O)C1 (centres undefined)	0%	4%	2%	6
CCOC(=O)Nc1nc(-c2ccccc2)c(C(=O)c2ccc(Cl)cc2)s1	2.9µM*	u	-8%	-9
CC(=O)Nc1ccc(C2=NNC(=NCC3CCCO3)SC2)cc1 (centres undefined)	x	-3%	4%	13
C[C@@]12C=Cc3occc3[C@H]1CC[C@]13CC(=O)[C@@H](CC[C@H]12)C3	x	x	x	1
CCC(CC)C(=O)Nc1ccc([N+](=O)[O-])cn1	-13%	-11%	4%	8
COC(=O)C(CCSC)NS(=O)(=O)c1ccccc1Br (centres undefined)	x	x	x	-11
Cc1cc(S(=O)(=O)N2CCN(c3c(C)cccc3C)CC2)ccc1F	-2%	9%	-1%	16
CN(C)S(=O)(=O)c1ccc(C(=O)Nc2nnc(-c3ccc4c(c3)CCCC4)o2)cc1	-2%	13%	4.5µM*	-3
COc1cc(C(=O)Nc2ccc3ccccc3c2)cc(OC)c1OC	1.3µM*	2.6µM*	-7%	-4
CCOC(=O)O[C@]1(C(=O)COC(=O)CC)CC[C@@H]2[C@@H]3CCC4=CC(=O)C=C[C@@]4(C)[C@H]3[C@H](O)C[C@]21C	4%[20.6 µM]	8%[20.6 µM]	x	x
CS(=O)(=O)OCC(O)C(O)COS(C)(=O)=O (centres undefined)	19%	20%	x	x
O=C(Nc1nc(-c2ccccn2)cs1)c1ccc2c(c1)OCCO2	1%	10%	2.5µM*	-28
CCOC(=O)c1c(C)c(C(=O)O)n(C)c1C	0%	5%	x	-13
CC(Oc1ccc(Cl)cc1Cl)C(=O)NCCCn1ccnc1 (centres undefined)	-6%	16µM*	6%	-10
CCN(CC)CCn1nc2c3c(cccc3c1=O)-c1ccccc1-2	9.2µM*	21%	u	-3
COCc1cc(C)nc2sc(C(=O)Nc3cccc(OC)c3)c(N)c12	18µM*	10µM*	6%	-6
CC(C)=CCC[C@](C)(O)C1CC=C(C)CC1 (some centres undefined)	0%	7%	x	x
CCN(Cc1ccccc1)S(=O)(=O)c1ccc(C(=O)N(CCCN(C)C)c2nc3cc(C)cc(C)c3s2)cc1	-14%	23µM*	-6%	-29
CCOC(=O)Nc1ccc2c(CNC(C)c3ccccc3OC)cc(=O)oc2c1 (centres undefined)	24%	18µM*	-4%	u
COc1ccc(S(=O)(=O)N2CCC(C(=O)NCCC(=O)Nc3cccc(Cl)c3)CC2)cc1	u	21µM*	-2%	-28
CCc1ccc(/C(C)=N/NC(=O)c2ccc(-n3cnnn3)cc2)cc1	1%	-1%	-3%	-14
COCc1ccc(O)c2ncccc12	26%	7.3µM*	-8%	-13
CC(C)(C)N(Cc1ccccc1)C(=O)COC(=O)c1ccc(S(=O)(=O)N2CCOCC2)cc1	-5%	-2%	-29%	-10
SMILES	SW480 rereplic	MCF10A rereplic	uPA generation	Giardia kill
O=C(c1coc(=O)c(Br)c1)N1CCCc2ccccc21	1%	15µM*	-4%	-20
CNC1C(O)C(OC2C(NC(=O)C(O)CN)CC(N)C(OC3OC(CN)C(O)C(O)C3O)C2O)OCC1(C)O (centres undefined)	3%	-3%	x	x
O=C(c1ccccc1)c1ccc(O)c(O)c1O	2%	14%	7%	-6
CNC1(C)[C@H]2CC[C@H](C2)C1(C)C (some centres undefined)	1%	3%	5%	-14
O=c1c(Cc2c(F)cccc2Cl)c(O)ccn1Cc1ccc(F)cc1	3%	20%	6%	-3
COc1ccc(OC)c(C(=O)c2coc3ccc(OC(C)=O)cc23)c1	u	21µM*	0%	-11
O=C(NCCN1C(=O)S/C(=C\c2ccc(Cl)cc2Cl)C1=O)C1=COCCO1	u	13µM*	u	-6
Cc1[nH]n(-c2ccccc2)c(=O)c1C(C[N+](=O)[O-])c1ccc(Br)cc1 (centres undefined)	u	3.3µM*	-10%	-7
Cc1ccc(NCc2n[nH]c(=S)n2-c2ccccc2)c(C)c1	1%	16%	u	3
Cc1nc(C(C)N(C)Cc2nc(-c3ccc4c(c3)OCO4)no2)c(C)s1 (centres undefined)	3.7µM*	u	0%	26
O[C@@H]1[C@@H](O)C=C2CCN3Cc4cc5c(cc4[C@H]1C23)OCO5 (some centres undefined)	u	1%	1µM*	0
Cc1cccc(C(=O)NC(=S)NC(C)c2ccccc2)c1 (centres undefined)	14%	7%	0%	-1
COc1ccc(-c2cc(C(=O)Nc3c(C)nn(Cc4ccccc4)c3C)no2)cc1	4%	u	x	8
Cc1cc(C)c2nc(NC(=O)c3ccc([N+](=O)[O-])o3)sc2c1	2%	u	-11%	-90*
CC1CCN(S(=O)(=O)c2ccc3c(c2)N(CC(=O)N(C)Cc2ccco2)C(=O)CO3)CC1	6%	u	u	3
Cc1ccc(S(=O)(=O)N2CCCCC2CCNC(=O)C(=O)NCCc2ccco2)cc1 (centres undefined)	6.5µM*	3.7µM*	1µM*	-6
CN(Cc1ccc(Cl)c(Cl)c1)C(=O)c1cccc(S(=O)(=O)N2CCN(Cc3ccccc3)CC2)c1	-34%	29%	u	13
O=[N+]([O-])c1ccc(Sc2cccc3cccnc23)cc1	1%	9%	9%	-2
Cc1cccc(NC(=O)COC(=O)CC2CCCC2)c1C	-477%	6%	0%	-26
COc1ccc(C(=O)COC(=O)[C@@H](NS(=O)(=O)c2ccccc2)C(C)C)cc1	12%	u	-27%	24
COC(=O)CSc1nc(C)cc(C)c1C#N	4%	15%	3%	8
O=C(Nc1c2c(nc3ccccc13)CCCC2)c1ccccc1Cl	7.3µM*	0%	-2%	-4
CC(C)(C)n1[nH]c2c3c(ccc2c1=O)C(=O)c1ccccc1C3=O	12µM*	17%	-2%	u
O=c1[nH]c2cc(Br)cnc2nc1/C=C(\O)c1ccc(F)cc1	18%	7.3µM*	2%	17
CCNc1nc(N)c(C(=O)c2ccc(Cl)s2)s1	u	0.92µM*	7%	3
O=c1c(-c2ccc(O)cc2)coc2cc(OC3OC(CO)C(O)C(O)C3O)cc(O)c12 (centres undefined)	u	0%	4.5µM*	2
COc1ccccc1NC(=O)Nc1nc(CC(=O)N2CCN(c3ccccc3OC)CC2)cs1	-2%	u	-3%	-22
C[C@@]12C=CC(=O)C=C1CCC1C3CC(O)[C@@](O)(C(=O)CO)[C@]3(C)CC(O)[C@]12F (some centres undefined)	-2%	0%	x	x
CCC1Nc2ncnc(N3CCc4ccccc4C3)c2N(Cc2ccc(Cl)cc2)C1=O (centres undefined)	u	u	u	1
O=C(NC1CCN(C(=O)Nc2ccc(F)cc2)CC1)c1ccc(F)cc1	u	-7%	-1%	-7

High-throughput results (PubChem BioAssay)
